Bioassay records from PubChem.
The list is not random: actives were taken first. Their share in the collection is about 19%.
ELG1 DNA repair – qHTS screen for small molecules that inhibit ELG1-dependent DNA repair in human embryonic kidney (HEK293T) cells expressing luciferase-tagged ELG1; 330,000 compounds, 2.3% hits; Potency, µM (titrated, usually from 46.1 µM), without a hit: top-dose activity change, negative = inhibition, hits mostly inhibitors; HEK293T ELG1-luciferase reporter, luminescence, 16 h; DNA damage induced by 5-fluorouridine; also: potency is read from the fitted curve at half-maximal effect; nearly all actives have a fitted effect of over 55% in size
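5-Fluorouridine DNA damage + compound/DMSO, 2,000 cells/well, 16 h, 37 °C/5% CO2. ONE-Glo, 30 min RT, luminescence. Readout = decrease in reporter signal.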
TDP1 block – qHTS Assay for Inhibitors of Tyrosyl-DNA Phosphodiesterase (TDP1). recombinant TDP1, AlphaScreen DNA substrate cleavage. Potency, µM (titrated, usually from 130 µM), inactives show top-dose activity change, negative = inhibition, most hits filed as inhibitors. 350,000 compounds, 0.28% hits; also: potency is read from the fitted curve at half-maximal effect; nearly all actives have a fitted effect of over 40% in size
Target sequence (Q9NUW8 whole entry, looked up): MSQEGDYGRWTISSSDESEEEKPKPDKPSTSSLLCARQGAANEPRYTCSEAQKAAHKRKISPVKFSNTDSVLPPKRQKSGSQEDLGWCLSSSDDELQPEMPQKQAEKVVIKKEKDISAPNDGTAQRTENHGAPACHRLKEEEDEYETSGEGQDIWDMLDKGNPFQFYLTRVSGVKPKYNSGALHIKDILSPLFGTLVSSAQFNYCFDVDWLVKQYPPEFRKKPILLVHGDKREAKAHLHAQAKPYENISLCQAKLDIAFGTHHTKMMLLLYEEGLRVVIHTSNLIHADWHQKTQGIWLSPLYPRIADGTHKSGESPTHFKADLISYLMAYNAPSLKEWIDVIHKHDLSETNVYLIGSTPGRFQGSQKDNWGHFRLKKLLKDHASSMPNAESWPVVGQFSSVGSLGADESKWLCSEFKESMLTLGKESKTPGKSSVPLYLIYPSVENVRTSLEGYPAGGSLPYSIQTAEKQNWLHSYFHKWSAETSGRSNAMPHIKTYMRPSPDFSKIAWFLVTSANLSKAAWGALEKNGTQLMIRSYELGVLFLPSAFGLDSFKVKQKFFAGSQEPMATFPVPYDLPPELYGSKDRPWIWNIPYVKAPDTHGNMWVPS
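Recombinant E. coli-expressed Tdp1 (1 nM) preincubated with compound 15 min at RT, then 5'-biotin/3'-phosphotyrosine-FITC DNA substrate (15 nM) added for 5 min. AlphaScreen beads (10 ug/ml) added, 10 min RT; tyrosine-FITC cleavage read as signal loss.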
TDP1 cell CPT – qHTS for Inhibitors of human tyrosyl-DNA phosphodiesterase 1 (TDP1): qHTS in cells in presence of CPT | chicken DT40 Tdp1-/-;hTDP1 cells + 20 nM CPT, ATP luminescence, 48 h | Potency, µM (series often up to 46.2 µM), without a hit: top-dose activity change, negative = growth inhibition, most hits filed as inhibitors | 420,000 compounds, 12% hits | AID 686979, 2013; also: potency is read from the fitted curve at half-maximal effect; nearly all actives have a fitted effect of over 55% in size
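Chicken DT40 Tdp1-/- cells complemented with human TDP1, 400 cells/well, exposed to compounds plus 20 nM camptothecin for at least 48 h at 37 C; viability read as ATP content by CellTiter-Glo luminescence.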
TDP1 cell noCPT – qHTS for Inhibitors of human tyrosyl-DNA phosphodiesterase 1 (TDP1): qHTS in cells in absence of CPT; DT40 Tdp1-/- hTDP1 cells, no CPT, ATP luminescence, 48 h; AID 686978, 2013; Potency, µM (top dose mostly 46.2 µM), inactives show at the highest dose activity change, negative = growth inhibition, most hits filed as inhibitors; 420,000 compounds, 15% hits; also: potency is read from the fitted curve at half-maximal effect; nearly all actives have a fitted effect of over 55% in size
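Seeded 400 DT40-hTDP1 cells/well (vehicle DMSO, no 20 nM CPT); pinned compounds; ≥48 hr at 37 °C; CellTiter-Glo luminescence as viability measure.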
Giardia kill – Small Molecules that selectively kill Giardia lamblia: qHTS | Giardia lamblia trophozoite viability | activity change, % at 7.66 µM, hits read low | 340,000 compounds, 0.15% hits; in the data active = activity change below about -80%; inconclusive = between about -30% and that limit;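 also: parasites exposed to compound for two days anaerobically before the ATP read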
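Luminescence from cellular ATP indicates surviving trophozoites (100 cells/well) following 48 hrs anaerobic compound treatment at 37 deg C; signal develops 15-30 min at room temperature.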
IL-1B inflam inh – qHTS for Inhibitors of Inflammasome Signaling: IL-1-beta AlphaLISA Primary Screen | THP-1 LPS/ATP IL-1B secretion, AlphaLISA, 16 h; stronger effect = lower value | activity change, % at 57.5 µM | 360,000 compounds, 4.7% hits | AID 743279, 2014; in the data active = activity change below about -50%; inconclusive = mostly about -30% to -49%
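THP-1 cells pretreated 1 hr with compounds (up to 57.5 uM final), then stimulated with LPS (250 ng/mL final) plus ATP (1.25 mM final); secreted IL-1B measured by AlphaLISA after 16 hr, decreased signal indicating inhibition.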
Starred values were filed as active, the others as inactive; u = inconclusive; x = no result given; ! = not confirmed by another sample; [ ] = another dose, or the depositor's remark. Unless noted, calls follow the shape of the dose curve; as a rule, active = well fitted curve in the direction sought with a large enough effect; inconclusive = small, poorly fitted or top-dose-only effect, or another doubt; inactive = no such curve, though single readings can be large; an effect the other way counts as inactive or inconclusive. % is scaled to controls: 0 for no effect and ±100 for the full control effect.

SMILES | ELG1 DNA repair | TDP1 block | TDP1 cell CPT | TDP1 cell noCPT | Giardia kill | IL-1B inflam inh
O=C(CN(C(=O)CCC(=O)Nc1ccccn1)c1ccc(F)cc1)NCc1ccc(F)cc1 | -3% | x | -3% | u | 5 | 12
COc1ccccc1NC(=S)N/N=C/c1ccc(O)cc1 | u | 0% | 7.3µM* | 5.8µM* | -2 | -101*
COc1ccc(C(C(=O)NC(C)(C)C)N(CC2CCCO2)C(=O)CCC(=O)Nc2cc(C)on2)cc1 (centres undefined) | 0% | -1% | -1% | -19% | -10 | 7
CCOC(=O)CSc1nc2ccsc2c(=O)n1C1CCN(C(=O)OCC)CC1 | u | 1% | u | u | 9 | -12
Nc1sc(-c2ccccc2)cc1C(=O)NCCc1c[nH]c2ccccc12 | x | x | 16µM* | 15µM* | x | -15
Cc1noc(C)c1-c1cc(NCCN2CCOCC2)ncn1 | x | x | 0% | -25% | x | x
CCc1cccc(C)c1NC(=O)c1cc(S(=O)(=O)NCc2ccccc2Cl)ccc1F | x | 3% | 21µM* | 26µM* | x | x
COc1ccc2nc(SCC(=O)NCc3ccc(OC)c(OC)c3)[nH]c2c1 | 0% | 17% | -12% | -27% | 5 | 13
c1ccc2[nH]c(-c3cnco3)cc2c1 | -11% | x | 5% | 20% | u | 23
CCOc1ccc(S(=O)(=O)n2nc(C)c(S(=O)(=O)N3CCCCCC3)c2C)cc1 | x | -1% | -16% | -15% | x | x
CSc1cc(-c2ccc(Cl)cc2)n(Cc2ccccc2)c(=O)c1C#N | 8% | 1% | u | 15µM* | -2 | 4
CC(C)(C)c1ccc(OCC(O)CSc2ncn[nH]2)cc1 (centres undefined) | u | -1% | -29% | -25% | 5 | 5
CN(C)c1nc(C(=O)O)nc(N2CCOCC2)n1 | 0% | x | -4% | 0% | 9 | 24
COc1ccc(C(=O)C/C(=C\C(=O)c2ccc(C)cc2)c2ccccc2)cc1 | -14% | 5% | 18µM* | 23µM* | -16 | -24
CCCN(C)C[C@@H]1OCc2cnnn2CCCC(=O)N([C@H](C)CO)C[C@H]1C | x | x | -8% | -6% | x | -3
CN([C@@H](C(=O)OC(C)(C)C)c1ccccc1)S(=O)(=O)c1cccc(S(=O)(=O)N(C)[C@@H](C(=O)OC(C)(C)C)c2ccccc2)c1 | -14% | x | 13µM* | u | -8 | 17
CC[N+](C)(C)c1ccc(/C=C/c2ccncc2)cc1 | x | x | 0.71µM* | 0.63µM* | x | x
Cc1ccc(CNC(=O)Cn2nc(N3CCN(c4ccccc4)CC3)ccc2=O)cc1 | x | 5% | -3% | u | x | x
COc1cccc(-c2nc(CCl)cs2)c1 | 5% | 7% | 21µM* | u | 11 | u
COc1ccccc1CCNC(=O)C(=O)NCC(c1cccs1)S(=O)(=O)c1cccs1 (centres undefined) | x | 5% | u | u | x | x
NC(=O)CC(NC(=O)c1ccccc1)c1ccc(N2CCCCCC2)c([N+](=O)[O-])c1 (centres undefined) | 7% | x | u | 12µM* | -21 | 12
Cc1ccc(C(=O)CCC(=O)Nc2cc(C)ccn2)cc1 | u | 1% | -14% | -4% | -20 | 37
COc1cc(SC)ccc1C(=O)Nc1ccc2c(c1)CCC2 | u | x | u | -88% | -18 | u
CCCCOC(=O)c1c(C)oc2ccc(NS(=O)(=O)c3ccc4c5c(cccc35)C(=O)N4)cc12 | u | -5% | u | 18µM* | 3 | -28
COc1ccc(CN(C)C(=O)C(Cc2ccccc2)NC(=O)c2ccccc2)cc1F (centres undefined) | 15µM* | 13% | 16µM* | 13µM* | -23 | -12
SMILES | ELG1 DNA repair | TDP1 block | TDP1 cell CPT | TDP1 cell noCPT | Giardia kill | IL-1B inflam inh
CCCc1nc(SC2CCCC2)c2c(=O)n(C)c(=O)n(C)c2n1 | -13% | 5% | 23µM* | 23µM* | 0 | 33
COc1ccc(-c2cc(C(=O)NC3CCCC3)c3ccccc3n2)cc1OC | x | x | u | 15µM* | -2 | 20
CCN1CCN(c2ccc(Cl)cc2NC(=O)c2ccc(-n3nc(C)cc3C)cc2)CC1 | 15µM* | 2% | 21µM* | u | 28 | -64*
CCOc1cccc(C(=O)Nc2cccc(-c3nnc(-c4ccc(C)cc4)o3)c2)c1 | -3% | 2% | 18µM* | u | -1 | 0
NC(c1ccccc1)c1csc(Nc2cc(Oc3ccccc3)ncn2)n1 (centres undefined) | x | x | 18µM* | 16µM* | x | -77*
CCN(CC(=O)Nc1c(F)cccc1F)C(=O)c1cccc(S(=O)(=O)N2CCCc3ccccc32)c1 | x | x | u | 16µM* | -10 | 22
COc1ccc(-c2ccc3oc(-c4ccsc4)cc(=O)c3c2)cn1 | u | 1% | -26% | -30% | u | -16
Cc1cn(C)c(CC(=O)N2CCN(c3ccccc3F)CC2)c1C(=O)O | x | -4% | -20% | -9% | x | x
Cc1oc(-c2ccc(Cl)cc2)nc1CN1CCCC(C(=O)N2CCOCC2)C1 (centres undefined) | 4% | 7% | u | u | 10 | 15
O=C(Nc1ccc(-c2cn3ccsc3n2)cc1)C1CCCC1 | u | -2% | 15µM* | 16µM* | u | 1
COC(=O)CC1[C@@]2(C)C[C@]34OC5(C)OC6(C7CC(=O)OC(c8ccoc8)[C@]7(C)CCC6(O5)[C@]13C)C(OC(C)=O)[C@]4(OC(C)=O)C2OC(C)=O (some centres undefined) | x | 14%[56.1 µM] | -3% | 1% | x | x
Cc1ccc(-n2c(C)cc(C(=S)N3CCOCC3)c2C)cc1C | -23% | 5% | 23µM* | 15µM* | 2 | -67*
CCn1ccnc1CN1CCCC(C(=O)c2ccc3cc(OC)ccc3c2)C1 (centres undefined) | u | 6% | 2.9µM* | 4.6µM* | 17 | -96*
Cc1ccc(C2C3=C(NCCN=C3c3ccccc3)C(=O)N2c2ccccc2)cc1 (centres undefined) | u | 3% | 21µM* | 23µM* | 6 | -63*
COc1ccc2c(Sc3ccccc3)c(C(=O)NCC(C)c3ccccc3)[nH]c2c1 (centres undefined) | x | -6% | u | u | x | x
